For 3 compounds, residual bioluminescent signal results are on record in the supplement of paper PMC11628255, “Interference of metal ions on the bioluminescent signal of firefly, Renilla, and NanoLuc luciferases in high-throughput screening assays” (Frontiers in Chemistry, 2024).

Molecules are shown by their SMILES. ± gives the standard deviation of the averaged measurements.

The subject of this assay is firefly luciferase (FLuc). The experiment in a line: residual bioluminescent signal relative to negative control without GSH; higher = less interference (more residual luciferase signal). Conditions: screening conditions buffer. How it is done: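 Selected metal salts at 3-4 concentrations tested on purified FLuc, NLuc or RLuc in screening buffer with 0, 0.2 or 2 mM glutathione added; 10 min enzyme pre-incubation at RT, luminescence 10 min after substrate. Signal normalised to negative control without GSH (% N_VALUE); triplicate wells.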

Where [1] appears, read: metal salt concentration 1 mM, glutathione 0 mM.
The mark [2] stands for this setting: metal salt concentration 1 mM, glutathione 0.2 mM.
Setting [3] is: metal salt concentration 1 mM, glutathione 2 mM.

For the compound `O=[N+]([O-])[O-].[Ag+]` [silver nitrate], the residual bioluminescent signal (metal salt concentration 0.0001 mM, glutathione 0 mM) was determined as 58.4 ± 11%; the residual bioluminescent signal (metal salt concentration 0.0001 mM, glutathione 0.2 mM) amounted to 63.3 ± 6%; the residual bioluminescent signal (metal salt concentration 0.0001 mM, glutathione 2 mM) came to 0.242 ± 0.17%; the residual bioluminescent signal (metal salt concentration 0.000243 mM, glutathione 0 mM) stood at 1.26 ± 0.36%; the residual bioluminescent signal (metal salt concentration 0.000243 mM, glutathione 0.2 mM) was 64.7 ± 3.9%; the residual bioluminescent signal (metal salt concentration 0.000243 mM, glutathione 2 mM) came to 0.483 ± 0.34%. Further, the residual bioluminescent signal by setting is: (metal salt concentration 0.0005 mM, glutathione 0 mM) 0.58 ± 0.43%; (metal salt concentration 0.0005 mM, glutathione 0.2 mM) 61.9 ± 10%; (metal salt concentration 0.0005 mM, glutathione 2 mM) 0.58 ± 0.29%; under setting [1], 0.435 ± 0.38%; under setting [2], 0.918 ± 0.47%; under setting [3], 0.531 ± 0.3%.
`O=[N+]([O-])[O-].O=[N+]([O-])[O-].[Cu+2]` [copper(II) nitrate]: the residual bioluminescent signal runs as follows: (metal salt concentration 0.05 mM, glutathione 0 mM) 84.5 ± 15%; (metal salt concentration 0.05 mM, glutathione 0.2 mM) 54.9 ± 3.8%; (metal salt concentration 0.05 mM, glutathione 2 mM) 0.483 ± 0.17%; (metal salt concentration 0.125 mM, glutathione 0 mM) 86.3 ± 9.3%; (metal salt concentration 0.125 mM, glutathione 0.2 mM) 19.4 ± 1.1%; (metal salt concentration 0.125 mM, glutathione 2 mM) 0.531 ± 0.34%. For the same compound, the residual bioluminescent signal was 65.3 ± 11% (metal salt concentration 0.2 mM, glutathione 0 mM); 5.12 ± 2% (metal salt concentration 0.2 mM, glutathione 0.2 mM); 0.628 ± 0.44% (metal salt concentration 0.2 mM, glutathione 2 mM); 0.628 ± 0.47% under setting [1]; 0.338 ± 0.17% under setting [2]; 0.435 ± 0.25% under setting [3].
Consider `O=[N+]([O-])[O-].O=[N+]([O-])[O-].[Zn+2]` [zinc nitrate], for which the residual bioluminescent signal is, setting by setting: (metal salt concentration 0.5 mM, glutathione 0 mM) 100 ± 3.4%; (metal salt concentration 0.5 mM, glutathione 0.2 mM) 29.7 ± 6%; (metal salt concentration 0.5 mM, glutathione 2 mM) 0.435 ± 0.25%; under setting [1], 1.06 ± 0.55%; under setting [2], 0.918 ± 0.74%; under setting [3], 0.387 ± 0.17%. For the same compound, the residual bioluminescent signal reads like this: (metal salt concentration 1.20 mM, glutathione 0 mM) 0.387 ± 0.17%; (metal salt concentration 1.20 mM, glutathione 0.2 mM) 0.676 ± 0.36%; (metal salt concentration 1.20 mM, glutathione 2 mM) 0.676 ± 0.36%; (metal salt concentration 2.5 mM, glutathione 0 mM) 0.58 ± 0.29%; (metal salt concentration 2.5 mM, glutathione 0.2 mM) 0.87 ± 0.43%; (metal salt concentration 2.5 mM, glutathione 2 mM) 0.338 ± 0.34%.
